Compound activity: PubChem, National Center for Advancing Translational Sciences (NCATS)
Sampled rows, rich in hits. Any-hit rate of the full collection: about 19%.
TDP1 cell CPT: DT40-hTDP1 cell growth loss with CPT; chicken DT40 Tdp1-/-;hTDP1 cells + 20 nM CPT, ATP luminescence, 48 h; Potency, µM (titrated, usually from 46.2 µM), hits mostly inhibitors; 420,000 compounds, 12% hits; note: nearly all actives have a fitted effect of over 55% in size
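Chicken DT40 Tdp1-/- cells stably complemented with human TDP1 were seeded at 400 cells/well in medium containing 20 nM camptothecin, exposed to pin-transferred compounds, and grown at 37 °C for at least 48 hr. Viability was read as ATP luminescence.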
uPA surface inh: inhibitors of cell surface uPA generation; cell surface uPA generation assay, qHTS; Potency, µM (series often up to 38.3 µM), hits mostly inhibitors; 330,000 compounds, 0.31% hits; active = well fitted inhibition curve with a large enough effect; inconclusive = small, poorly fitted or top-dose-only effect; inactive = no such curve, though single readings can be large or run the other way; tested in mouse RAW 264.7 cells; note: nearly all actives have a fitted effect of over 55% in size
HT1080 IDH1KD tx: toxicity to HT-1080 IDH1 knockdown cells (counter line) | 360,000 compounds, 2% hits | Potency, µM (highest dose often 46.1 µM), usual class: cytotoxic | HT-1080 IDH1 knockdown viability, ATP luminescence, 48 h | AID 686971
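After a 2 h attachment period, IDH1KD HT-1080 cells took pin-transferred compound for 48 h at 37 °C; ATP-based luminescence after 10 min room-temperature reagent incubation reported viability.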
IL-1B inflam inh: blocks inflammasome-driven IL-1 beta release. THP-1 LPS/ATP IL-1B secretion, AlphaLISA, 16 h; stronger effect = lower value. activity change, % at 57.5 µM. 360,000 compounds, 4.7% hits; in the data active = activity change below about -50%; inconclusive = mostly about -30% to -49%
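Secreted IL-1B measured by AlphaLISA bead assay after 16 h compound exposure of THP-1 cells; compounds (final up to 57.5 uM) added 1 h before LPS (250 ng/mL) and ATP (1.25 mM) stimulation; lower signal means less secretion.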
HT1080NT lethal: kills 2HG-producing HT-1080-NT fibrosarcoma cells; Potency, µM (doses to about 46.1 µM), actives largely listed as cytotoxic; HT-1080-NT fibrosarcoma viability, CellTiter-Glo ATP luminescence, 48 h; 360,000 compounds, 1.6% hits;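 note: NT is the 2HG producing partner of a matched IDH1 knockdown line; nearly all actives have a fitted effect of over 55% in size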
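Toxicity toward the 2HG-producing NT line was scored as %Activity, normalised to DMSO and no-cell wells, from CellTiter-Glo luminescence after 48 hours' treatment.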
TDP1 cell noCPT: qHTS for Inhibitors of human tyrosyl-DNA phosphodiesterase 1 (TDP1): qHTS in cells in absence of CPT. Potency, µM (doses to about 46.2 µM), most hits filed as inhibitors. DT40 Tdp1-/- hTDP1 cells, no CPT, ATP luminescence, 48 h. 420,000 compounds, 15% hits. AID 686978, 2013; note: nearly all actives have a fitted effect of over 55% in size
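Chicken DT40 Tdp1-/- cells complemented with human TDP1, screened without camptothecin (DMSO vehicle only), 400 cells/well. Compounds pin-transferred, cells incubated at 37 °C for at least 48 hr. Growth read as ATP-dependent luminescence (CellTiter-Glo, 30 min at RT).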
Each line names hits and unclear results; the compound was inactive in the other large screens. Unless noted, calls come from the whole dose curve; as a rule, active = well fitted curve in the direction sought with a large enough effect; inconclusive = small, poorly fitted or top-dose-only effect, or another doubt; inactive = no such curve, though single readings can be large; an effect the other way counts as inactive or inconclusive.

Cc1cc(NC(=O)Nc2cccc(Cl)c2)no1	TDP1 cell noCPT inconclusive (no result: uPA surface inh)
Cc1ccc(S(=O)(=O)N2CCC(C(=O)N3CCc4ccccc43)CC2)cc1	TDP1 cell CPT inconclusive, TDP1 cell noCPT inconclusive
COc1ccc(N=C2S/C(=C\c3ccc(C)s3)C(=O)N2CC(C)C)cc1	none
COc1ccccc1CNS(=O)(=O)c1c(C)cc(C)cc1C	TDP1 cell CPT inconclusive, TDP1 cell noCPT inconclusive (no result: uPA surface inh)
O=C(OCCN1C(=O)c2cccc3c(N4CCOCC4)ccc(c23)C1=O)c1cccc(Cl)c1	TDP1 cell CPT 18.4µM, HT1080 IDH1KD tx 9.2µM, HT1080NT lethal 14.6µM, TDP1 cell noCPT 8.2µM
CCOC(=O)c1c(NC(=O)c2ccn(CC)n2)sc2c1CCC2	IL-1B inflam inh inconclusive, TDP1 cell noCPT inconclusive
COc1ccccc1N1C(=O)S/C(=C\c2cc(C)n(C)c2C)C1=O	TDP1 cell CPT inconclusive, TDP1 cell noCPT inconclusive
CC1(OC(=O)C2CCCC2)C(=O)C=C2C=C(c3ccsc3)N(CCc3c[nH]c4ccccc34)C=C2C1=O (stereo not drawn)	TDP1 cell CPT 21µM, TDP1 cell noCPT inconclusive
CCCC(=O)N1CCN(c2ccc(NC(=O)c3sc4ccccc4c3Cl)cc2)CC1	TDP1 cell noCPT inconclusive
CCc1ccc([C@@H]2CC=C(C(=O)O)[C@H](c3ccccc3F)N2S(=O)(=O)c2ccc(C)cc2)cc1	none
CCN1CCN(CCNC(=O)C2CCCN(Cc3nc(-c4cccc(Cl)c4)oc3C)C2)CC1 (stereo not drawn)	TDP1 cell CPT 21µM, IL-1B inflam inh inconclusive, TDP1 cell noCPT 16µM
CCn1cc([N+](=O)[O-])c(C(=O)N2N=C(c3ccc(O)c(OC)c3)CC2c2ccccc2O)n1 (stereo not drawn)	TDP1 cell CPT inconclusive, HT1080 IDH1KD tx inconclusive, TDP1 cell noCPT inconclusive
O=C(NCc1ccncc1)Nc1ccc(Cc2ccc(NC(=O)NCc3ccncc3)cc2)cc1	TDP1 cell CPT inconclusive, IL-1B inflam inh inconclusive, TDP1 cell noCPT 10µM (no result: uPA surface inh)
O=C(Cc1cccc(NC(=O)C2CCN(C(=O)CCc3ccccc3)CC2)c1)Nc1cccc(C(=O)N2CCOCC2)c1	TDP1 cell CPT 14.6µM, TDP1 cell noCPT 14.6µM
CC1(C)CC2CC(C)(CN2C(=O)Cc2ccccc2)C1 (stereo not drawn)	TDP1 cell noCPT inconclusive
CCOC(=O)N1CCC(N2CCCC(C(=O)c3cc(C)c(OC)c(C)c3)C2)CC1 (stereo not drawn)	none
CCOC(=O)c1nn(-c2ccccc2)c(C#N)c1NC(=O)c1nn(CC)cc1Br	TDP1 cell CPT 15µM, TDP1 cell noCPT 18µM
CC(C)(CO)CNC(=O)CCc1nnc(-c2ccc(-c3ccccc3)cc2)o1	TDP1 cell CPT inconclusive, TDP1 cell noCPT 21µM
Cc1cc(C(=O)CN2C(=O)C(=O)N(Cc3ccccc3)C2=O)c(C)n1CC1COc2ccccc2O1 (stereo not drawn)	TDP1 cell noCPT 18µM
Cc1ccc(NC(=O)Cn2ncc3c([nH]c4ccccc43)c2=O)cc1Cl	none
Cc1cc2c(cc1C)C(c1cccc(F)c1)CC(=O)N2 (stereo not drawn)	TDP1 cell CPT inconclusive, TDP1 cell noCPT 16.4µM
CC1CCN(CCCNC(=O)c2ccc3c(Cl)c4c(nc3c2)CCCC4)CC1	TDP1 cell CPT 13µM, HT1080 IDH1KD tx 20.6µM, HT1080NT lethal inconclusive, TDP1 cell noCPT 3.66µM (no result: IL-1B inflam inh)
COc1ccc(C(C(=O)NC2CCCC2)N(C(=O)c2snc(C(N)=O)c2N)c2cccc(O)c2)cc1 (stereo not drawn)	TDP1 cell CPT inconclusive, HT1080NT lethal inconclusive, TDP1 cell noCPT 13µM
Fc1ccc(/C=N/NC(=S)NCCc2ccccc2)cc1F	TDP1 cell CPT inconclusive, TDP1 cell noCPT inconclusive
CCOC(=O)C1=C(C)NC2=C(C(=O)OC2)C1c1ccccc1 (stereo not drawn)	TDP1 cell CPT inconclusive, HT1080 IDH1KD tx 21µM, HT1080NT lethal inconclusive, TDP1 cell noCPT inconclusive
Cc1ccc(S(=O)(=O)N2C[C@]3(O)C[C@@H]4C(=O)N(c5ccccc5)C(=O)[C@@H]4C[C@]3(OC(=O)Nc3c(C)noc3C)C2)cc1	none (no result: uPA surface inh)
